In PubChem BioAssay AID1159580 (chemical genetic matrix, 2015):
Several values for one entry are separate records, joined by “and”; a condition that tells them apart may be missing. Equal entries are not always repeated. The whole screen tested about 5,500 compounds, of which about 2,000 (36%) were called active. Inconclusive results (about 18%) are left out. No stated cut-off is given here; in the data, active means normalized growth mostly below about 0.91 (no sharp cut-off); inconclusive means no clear call, values can overlap the other calls; inactive means mostly above about 0.92. The list shows a part of the results.

Assay: chemical genetic growth profiling, strain panel (AID 1159580);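 further: tested at 20 µM; growth read once vehicle control cultures reached saturation at 30 °C; 1 = growth at the plate median or of vehicle wells; lower values mean less growth of the strain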
Conditions: growth OD

Measured: normalized growth

CCC1(c2ccc(N)cc2)CCC(=O)NC1=O (stereo not drawn)
inactive: S. cerevisiae deletion strains, locus YJR075W, strain HOC1, hits give low values 0.998 | S. cerevisiae deletion strains, locus YKL009W, strain mrt4, hits give low values 1.01 | S. cerevisiae deletion strains, locus YKL068W, hits give low values 1 | S. cerevisiae deletion strains, locus YKL085W, strain MDH1 (second series), hits give low values 1 | S. cerevisiae deletion strains, locus YKL085W, strain MDH1, hits give low values 1 | S. cerevisiae deletion strains, locus YKL160W, strain elf1, hits give low values 0.939 | S. cerevisiae deletion strains, locus YKR001C, strain vps1, hits give low values 0.995 | S. cerevisiae deletion strains, locus YKR026C, strain gcn3, hits give low values 0.961 | S. cerevisiae deletion strains, locus YKR091W, strain srl3, hits give low values 0.977 | S. cerevisiae deletion strains, locus YLL001W, strain dnm1, hits give low values 0.903 | S. cerevisiae deletion strains, locus YLL026W, hits give low values 0.956 | S. cerevisiae deletion strains, locus YLL041C, strain sdh2, hits give low values 0.968 | S. cerevisiae deletion strains, locus YLR027C, strain aat2, hits give low values 0.94 | S. cerevisiae deletion strains, locus YLR039C, strain RIC1, hits give low values 1.02 | S. cerevisiae deletion strains, locus YLR058C, strain SHM2, hits give low values 1.01 | S. cerevisiae deletion strains, locus YLR102C, strain apc9, hits give low values 0.992 | S. cerevisiae deletion strains, locus YLR113W, strain HOG1, hits give low values 1.06 | S. cerevisiae deletion strains, locus YLR221C, strain rsa3, hits give low values 0.99 | S. cerevisiae deletion strains, locus YLR258W, strain gsy2, hits give low values 0.992 | S. cerevisiae deletion strains, locus YLR262C, strain YPT6 (second series), hits give low values 0.999 | S. cerevisiae deletion strains, locus YLR262C, strain YPT6, hits give low values 1.03 | S. cerevisiae deletion strains, locus YLR268W, strain sec22, hits give low values 1.01 | S. cerevisiae deletion strains, locus YLR320W, strain mms22, hits give low values 0.978 | S. cerevisiae deletion strains, locus YLR330W, strain CHS5, hits give low values 1.01 | S. cerevisiae deletion strains, locus YLR342W, strain FKS1 (second series), hits give low values 1.02 | S. cerevisiae deletion strains, locus YLR342W, strain FKS1, hits give low values 0.926 | S. cerevisiae deletion strains, locus YLR357W, strain rsc2, hits give low values 0.917 | S. cerevisiae deletion strains, locus YLR370C, strain arc18, hits give low values 0.969 | S. cerevisiae deletion strains, locus YLR371W, strain rom2, hits give low values 0.997 | S. cerevisiae deletion strains, locus YLR384C, strain iki3, hits give low values 0.972 | S. cerevisiae deletion strains, locus YLR418C, strain cdc73, hits give low values 1 | S. cerevisiae deletion strains, locus YML016C, strain PPZ1, hits give low values 1.01 | S. cerevisiae deletion strains, locus YML032C, strain rad52, hits give low values 1 | S. cerevisiae deletion strains, locus YML120C, strain ndi1, hits give low values 0.93 | S. cerevisiae deletion strains, locus YML124C, strain tub3, hits give low values 0.985 | S. cerevisiae deletion strains, locus YMR058W, strain fet3, hits give low values 0.944 | S. cerevisiae deletion strains, locus YMR078C, strain ctf18, hits give low values 0.997 | S. cerevisiae deletion strains, locus YMR125W, strain sto1, hits give low values 0.988 | S. cerevisiae deletion strains, locus YMR129W, hits give low values 0.969 | S. cerevisiae deletion strains, locus YMR205C, strain PFK2, hits give low values 1 | S. cerevisiae deletion strains, locus YMR223W, strain ubp8, hits give low values 0.993 | S. cerevisiae deletion strains, locus YMR231W, strain pep5, hits give low values 0.973 | S. cerevisiae deletion strains, locus YMR263W, strain SAP30, hits give low values 1 | S. cerevisiae deletion strains, locus YMR307W, strain GAS1, hits give low values 0.942 | S. cerevisiae deletion strains, locus YNL067W, strain RPL9B, hits give low values 0.997 | S. cerevisiae deletion strains, locus YNL071W, strain lat1, hits give low values 0.986 | S. cerevisiae deletion strains, locus YNL128W, strain TEP1, hits give low values 1.01 | S. cerevisiae deletion strains, locus YNL153C, strain GIM3, hits give low values 1.02 | S. cerevisiae deletion strains, locus YNL175C, strain NOP13, hits give low values 0.992 | S. cerevisiae deletion strains, locus YNL183C, strain NPR1, hits give low values 0.974 | S. cerevisiae deletion strains, locus YNL197C, strain WHI3, hits give low values 0.987 | S. cerevisiae deletion strains, locus YNL209W, strain ssb2, hits give low values 0.997 | S. cerevisiae deletion strains, locus YNL224C, strain SQS1, hits give low values 1.02 | S. cerevisiae deletion strains, locus YNL233W, strain BNI4, hits give low values 0.994 | S. cerevisiae deletion strains, locus YNL248C, strain rpa49, hits give low values 0.955 | S. cerevisiae deletion strains, locus YNL250W, strain rad50, hits give low values 1 | S. cerevisiae deletion strains, locus YNL271C, strain bni1, hits give low values 0.995 | S. cerevisiae deletion strains, locus YNL298W, strain CLA4, hits give low values 0.992 | S. cerevisiae deletion strains, locus YNL307C, strain MCK1, hits give low values 0.999 | S. cerevisiae deletion strains, locus YNL322C, strain KRE1 (second series), hits give low values 0.973 | S. cerevisiae deletion strains, locus YNL322C, strain KRE1, hits give low values 0.996 and 1.02 | S. cerevisiae deletion strains, locus YNR049C, strain mso1, hits give low values 0.971 | S. cerevisiae deletion strains, locus YNR052C, strain pop2, hits give low values 0.988 | S. cerevisiae deletion strains, locus YOL012C, strain htz1 0.83 | S. cerevisiae deletion strains, locus YOL147C, strain pex11, hits give low values 0.999 | S. cerevisiae deletion strains, locus YOR001W, strain rrp6, hits give low values 0.934 | S. cerevisiae deletion strains, locus YOR061W, strain CKA2, hits give low values 1.02 | S. cerevisiae deletion strains, locus YOR069W, strain VPS5, hits give low values 1 | S. cerevisiae deletion strains, locus YOR070C, strain gyp1, hits give low values 0.987 | S. cerevisiae deletion strains, locus YOR080W, strain dia2, hits give low values 0.958 | S. cerevisiae deletion strains, locus YOR083W, strain WHI5 (second series), hits give low values 1.02 | S. cerevisiae deletion strains, locus YOR083W, strain WHI5, hits give low values 0.922 | S. cerevisiae deletion strains, locus YOR106W, strain vam3, hits give low values 0.899 | S. cerevisiae deletion strains, locus YOR136W, strain idh2, hits give low values 0.983 | S. cerevisiae deletion strains, locus YOR144C, strain elg1, hits give low values 1 | S. cerevisiae deletion strains, locus YOR184W, strain ser1, hits give low values 1.02 | S. cerevisiae deletion strains, locus YOR231W, strain MKK1, hits give low values 1.05 | S. cerevisiae deletion strains, locus YOR265W, strain rbl2, hits give low values 0.966 | S. cerevisiae deletion strains, locus YOR270C, strain vph1, hits give low values 0.977 | S. cerevisiae deletion strains, locus YOR290C, strain snf2, hits give low values 0.995 | S. cerevisiae deletion strains, locus YOR316C, strain cot1, hits give low values 0.996 | S. cerevisiae deletion strains, locus YPL051W, strain arl3, hits give low values 0.962 | S. cerevisiae deletion strains, locus YPL106C, strain sse1, hits give low values 1 | S. cerevisiae deletion strains, locus YPL240C, strain hsp82, hits give low values 0.983 | S. cerevisiae deletion strains, locus YPL241C, strain CIN2, hits give low values 1 and 1.01 | S. cerevisiae deletion strains, locus YPL256C, strain CLN2, hits give low values 1.07 | S. cerevisiae deletion strains, locus YPR119W, strain clb2, hits give low values 0.991 | S. cerevisiae deletion strains, locus YPR141C, strain kar3, hits give low values 1 | S. cerevisiae deletion strains, locus YPR163C, strain tif3, hits give low values 1 | S. cerevisiae deletion strains, locus YPR167C, strain met16, hits give low values 0.997 | S. cerevisiae deletion strains, strain wtn01, hits give low values 0.985 | S. cerevisiae strains, strain wild type, hits give low values 1.01
active: S. cerevisiae deletion strains, locus YPL078C, strain atp4, hits give low values 0.89
